Results published in PubChem BioAssay (NCATS).
Results filed as inconclusive are left out. The source made the active and inactive calls. The call rests on the fitted dose curve; in most records, active means well fitted inhibition curve with a large enough effect; inconclusive means small, poorly fitted or top-dose-only effect; inactive means flat fitted curve, though single readings scatter.

System: DIV17
Assay: qHTS profiling for inhibitors of Plasmodium falciparum proliferation (AID 504749); further: nearly all actives have a fitted effect of over 60% in size;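 on activity, negative = inhibition: 0% = DMSO vehicle and full inhibition = artemisinin control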
Settings: P. falciparum in erythrocytes, SYBR Green DNA, 72 h; series mostly up to 28.7 µM; activity, negative = inhibition: at the top concentration
Procedure, shortened: (§1)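 P. falciparum-infected erythrocytes (0.3% parasitemia, 2.5% hematocrit) incubated with compound 72 h at 37 C, 5% CO2. Parasite DNA detected by SYBR Green after lysis, overnight at room temperature; normalised to 0.29 uM artemisinin and DMSO.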
Potency means the concentration at half of the fitted maximal effect.

Row | SMILES | activity, negative = inhibition
1 | CC(C)CN(C[C@@H](OP(=O)(O)O)[C@H](Cc1ccccc1)NC(=O)O[C@@H]1CCOC1)S(=O)(=O)c1ccc(N)cc1 | -3.18% (inactive)
2 | CCC(C)n1ncn(-c2ccc(N3CCN(c4ccc(OCC5COC(Cn6cncn6)(c6ccc(Cl)cc6Cl)O5)cc4)CC3)cc2)c1=O (stereo not drawn) | -22.6% (inactive)
3 | CC(C)CN(C[C@@H](O)[C@H](Cc1ccccc1)NC(=O)O[C@H]1CCOC1)S(=O)(=O)c1ccc(N)cc1 | -19.5% (inactive)

System: DIV30
Assay: as above
Settings: P. falciparum in erythrocytes, SYBR Green DNA, 72 h; series mostly up to 28.7 µM; activity, negative = inhibition: at the top concentration
Procedure, shortened: as §1

Row | SMILES | Potency | activity, negative = inhibition
4 | O=C(O)c1cc(O)c2c(c1)[C@H]([C@H]1c3cc(C(=O)O)cc(O)c3C(=O)c3c(O[C@@H]4OC(CO)C(O)C(O)C4O)cccc31)c1cccc(O[C@@H]3OC(CO)C(O)C(O)C3O)c1C2=O (stereo partly drawn) | 15.1 µM (active) | 
5 | CC(C)CN(C[C@@H](OP(=O)(O)O)[C@H](Cc1ccccc1)NC(=O)O[C@@H]1CCOC1)S(=O)(=O)c1ccc(N)cc1 |  | 1.29% (inactive)
6 | CCC(C)n1ncn(-c2ccc(N3CCN(c4ccc(OCC5COC(Cn6cncn6)(c6ccc(Cl)cc6Cl)O5)cc4)CC3)cc2)c1=O (stereo not drawn) |  | -1.9% (inactive)

System: Dd2
Assay: as above
Settings: P. falciparum in erythrocytes, SYBR Green DNA, 72 h; series mostly up to 28.7 µM; activity, negative = inhibition: at the top concentration
Procedure, shortened: as §1

Row | SMILES | activity, negative = inhibition
7 | O=C(O)c1cc(O)c2c(c1)[C@H]([C@H]1c3cc(C(=O)O)cc(O)c3C(=O)c3c(O[C@@H]4OC(CO)C(O)C(O)C4O)cccc31)c1cccc(O[C@@H]3OC(CO)C(O)C(O)C3O)c1C2=O (stereo partly drawn) | -2.87% (inactive)
8 | CC(C)CN(C[C@@H](OP(=O)(O)O)[C@H](Cc1ccccc1)NC(=O)O[C@@H]1CCOC1)S(=O)(=O)c1ccc(N)cc1 | 3.22% (inactive)
9 | CC(C)CN(C[C@@H](O)[C@H](Cc1ccccc1)NC(=O)O[C@H]1CCOC1)S(=O)(=O)c1ccc(N)cc1 | -3.16% (inactive)

System: ECU
Assay: as above
Settings: P. falciparum in erythrocytes, SYBR Green DNA, 72 h; series mostly up to 28.7 µM; activity, negative = inhibition: at the top concentration
Procedure, shortened: as §1

Row | SMILES | activity, negative = inhibition
10 | O=C(O)c1cc(O)c2c(c1)[C@H]([C@H]1c3cc(C(=O)O)cc(O)c3C(=O)c3c(O[C@@H]4OC(CO)C(O)C(O)C4O)cccc31)c1cccc(O[C@@H]3OC(CO)C(O)C(O)C3O)c1C2=O (stereo partly drawn) | -5.08% (inactive)
11 | CC(C)CN(C[C@@H](OP(=O)(O)O)[C@H](Cc1ccccc1)NC(=O)O[C@@H]1CCOC1)S(=O)(=O)c1ccc(N)cc1 | 13.4% (inactive)
12 | CCC(C)n1ncn(-c2ccc(N3CCN(c4ccc(OCC5COC(Cn6cncn6)(c6ccc(Cl)cc6Cl)O5)cc4)CC3)cc2)c1=O (stereo not drawn) | 7.45% (inactive)
13 | CC(C)CN(C[C@@H](O)[C@H](Cc1ccccc1)NC(=O)O[C@H]1CCOC1)S(=O)(=O)c1ccc(N)cc1 | -2.73% (inactive)

System: FAB9
Assay: as above
Settings: P. falciparum in erythrocytes, SYBR Green DNA, 72 h; series mostly up to 28.7 µM; activity, negative = inhibition: at the top concentration
Procedure, shortened: as §1

Row | SMILES | activity, negative = inhibition
14 | O=C(O)c1cc(O)c2c(c1)[C@H]([C@H]1c3cc(C(=O)O)cc(O)c3C(=O)c3c(O[C@@H]4OC(CO)C(O)C(O)C4O)cccc31)c1cccc(O[C@@H]3OC(CO)C(O)C(O)C3O)c1C2=O (stereo partly drawn) | -2.08% (inactive)
15 | CC(C)CN(C[C@@H](OP(=O)(O)O)[C@H](Cc1ccccc1)NC(=O)O[C@@H]1CCOC1)S(=O)(=O)c1ccc(N)cc1 | 4.03% (inactive)
16 | CCC(C)n1ncn(-c2ccc(N3CCN(c4ccc(OCC5COC(Cn6cncn6)(c6ccc(Cl)cc6Cl)O5)cc4)CC3)cc2)c1=O (stereo not drawn) | 8.59% (inactive)
17 | CC(C)CN(C[C@@H](O)[C@H](Cc1ccccc1)NC(=O)O[C@H]1CCOC1)S(=O)(=O)c1ccc(N)cc1 | 8.29% (inactive)

System: GB4
Assay: as above
Settings: P. falciparum in erythrocytes, SYBR Green DNA, 72 h; series mostly up to 28.7 µM; activity, negative = inhibition: at the top concentration
Procedure, shortened: as §1

Row | SMILES | Potency | activity, negative = inhibition
18 | O=C(O)c1cc(O)c2c(c1)[C@H]([C@H]1c3cc(C(=O)O)cc(O)c3C(=O)c3c(O[C@@H]4OC(CO)C(O)C(O)C4O)cccc31)c1cccc(O[C@@H]3OC(CO)C(O)C(O)C3O)c1C2=O (stereo partly drawn) | 15.1 µM (active) | 
19 | CC(C)CN(C[C@@H](OP(=O)(O)O)[C@H](Cc1ccccc1)NC(=O)O[C@@H]1CCOC1)S(=O)(=O)c1ccc(N)cc1 |  | 1.06% (inactive)
20 | CCC(C)n1ncn(-c2ccc(N3CCN(c4ccc(OCC5COC(Cn6cncn6)(c6ccc(Cl)cc6Cl)O5)cc4)CC3)cc2)c1=O (stereo not drawn) |  | -8.31% (inactive)
21 | CC(C)CN(C[C@@H](O)[C@H](Cc1ccccc1)NC(=O)O[C@H]1CCOC1)S(=O)(=O)c1ccc(N)cc1 |  | -12.5% (inactive)

System: HB3
Assay: as above
Settings: P. falciparum in erythrocytes, SYBR Green DNA, 72 h; series mostly up to 28.7 µM; activity, negative = inhibition: at the top concentration
Procedure, shortened: as §1

Row | SMILES | activity, negative = inhibition
22 | O=C(O)c1cc(O)c2c(c1)[C@H]([C@H]1c3cc(C(=O)O)cc(O)c3C(=O)c3c(O[C@@H]4OC(CO)C(O)C(O)C4O)cccc31)c1cccc(O[C@@H]3OC(CO)C(O)C(O)C3O)c1C2=O (stereo partly drawn) | -17.1% (inactive)
23 | CC(C)CN(C[C@@H](OP(=O)(O)O)[C@H](Cc1ccccc1)NC(=O)O[C@@H]1CCOC1)S(=O)(=O)c1ccc(N)cc1 | 11.5% (inactive)
24 | CCC(C)n1ncn(-c2ccc(N3CCN(c4ccc(OCC5COC(Cn6cncn6)(c6ccc(Cl)cc6Cl)O5)cc4)CC3)cc2)c1=O (stereo not drawn) | -0.178% (inactive)
25 | CC(C)CN(C[C@@H](O)[C@H](Cc1ccccc1)NC(=O)O[C@H]1CCOC1)S(=O)(=O)c1ccc(N)cc1 | -13% (inactive)

System: ICS
Assay: as above
Settings: P. falciparum in erythrocytes, SYBR Green DNA, 72 h; series mostly up to 28.7 µM; activity, negative = inhibition: at the top concentration
Procedure, shortened: as §1

Row | SMILES | activity, negative = inhibition | Potency
26 | O=C(O)c1cc(O)c2c(c1)[C@H]([C@H]1c3cc(C(=O)O)cc(O)c3C(=O)c3c(O[C@@H]4OC(CO)C(O)C(O)C4O)cccc31)c1cccc(O[C@@H]3OC(CO)C(O)C(O)C3O)c1C2=O (stereo partly drawn) | 4.72% (inactive) | 
27 | CC(C)CN(C[C@@H](OP(=O)(O)O)[C@H](Cc1ccccc1)NC(=O)O[C@@H]1CCOC1)S(=O)(=O)c1ccc(N)cc1 | -5.89% (inactive) | 
28 | CCC(C)n1ncn(-c2ccc(N3CCN(c4ccc(OCC5COC(Cn6cncn6)(c6ccc(Cl)cc6Cl)O5)cc4)CC3)cc2)c1=O (stereo not drawn) |  | 2.51 µM (active)
